In PubChem BioAssay AID1903 (Southern Research Specialized Biocontainment Screening …, 2009):
The campaign covered roughly 310,000 compounds. About 1,200 (0.39%) were called active. No rule for the calls is given here. Not all results are given here. Results with a measured potency or affinity are listed apart.

What follows are compounds tested against Large T antigen (Simian virus 40) (UniProt P03070) (assay: SV40 large T antigen inhibitors, biochemical (AID 1903)). Settings: SV40 large T antigen ATPase/helicase inhibition assay; at 20 µM; hits give high values.
Large T antigen (Simian virus 40), sequence (P03070 whole entry, looked up): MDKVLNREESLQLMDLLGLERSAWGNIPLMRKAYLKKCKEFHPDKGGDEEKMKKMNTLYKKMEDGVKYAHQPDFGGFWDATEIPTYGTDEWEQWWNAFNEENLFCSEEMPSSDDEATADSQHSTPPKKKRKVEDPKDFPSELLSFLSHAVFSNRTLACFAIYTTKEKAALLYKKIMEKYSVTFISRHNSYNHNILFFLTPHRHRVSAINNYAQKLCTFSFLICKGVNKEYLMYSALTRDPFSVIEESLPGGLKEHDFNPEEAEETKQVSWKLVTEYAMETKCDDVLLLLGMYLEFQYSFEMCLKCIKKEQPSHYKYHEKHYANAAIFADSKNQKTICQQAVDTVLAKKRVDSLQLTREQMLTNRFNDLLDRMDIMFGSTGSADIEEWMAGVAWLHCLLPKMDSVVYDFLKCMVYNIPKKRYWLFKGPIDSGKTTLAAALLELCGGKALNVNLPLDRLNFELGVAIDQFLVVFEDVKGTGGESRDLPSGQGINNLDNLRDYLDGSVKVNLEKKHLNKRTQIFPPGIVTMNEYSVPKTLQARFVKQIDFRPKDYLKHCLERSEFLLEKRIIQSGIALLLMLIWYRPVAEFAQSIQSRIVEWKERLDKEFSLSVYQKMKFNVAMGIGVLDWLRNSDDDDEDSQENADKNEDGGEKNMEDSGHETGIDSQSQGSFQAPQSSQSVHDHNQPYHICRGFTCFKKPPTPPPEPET

inhibition, inactive:
O=C1Nc2ccc(Br)cc2C1(O)c1ccc(F)cc1 (stereo unspecified) 5.56%
COc1ccc(F)cc1C(=O)C1CCCN(Cc2c(C)n(C)n(-c3ccccc3)c2=O)C1 (stereo unspecified) 25.2%
COc1ccc(C(=O)NC2CCCCC2)cc1S(=O)(=O)N1CCOCC1 1.05%
CC(OC(=O)c1cccc(Cl)c1)C(=O)NC1CCCCC1C (stereo unspecified) 27.1%
Nc1nnc(SCC(=O)N2CCCCC2)s1 -7.45%
COc1ccc(-n2nc3cc(C)c(N)cc3n2)cc1Cl -6.4%
O=C(CN(Cc1ccccc1)C(=O)c1csnn1)NCc1ccccc1 7.5%
Cc1nc2ccc(NC(=O)c3ccc([N+](=O)[O-])cc3[N+](=O)[O-])cc2s1 8.68%
Cc1nc2ccc(NC(=O)c3ccc(Cl)c([N+](=O)[O-])c3)cc2s1 6.3%
CCOc1ccc(C(Nc2cccnc2)c2cc(Cl)c3cccnc3c2O)cc1 (stereo unspecified) 15.7%
COc1ccccc1C(NC(C)=O)c1cc(Cl)c2cccnc2c1O (stereo unspecified) 3.72%
CCOC(=O)C1(Cc2ccccc2C)CCCN(S(=O)(=O)CC)C1 (stereo unspecified) 6.84%
Cc1ccc(C)c(S(=O)(=O)Nc2ccc(C(N)=O)cc2)c1 20.6%
Cc1cc(C)c(S(=O)(=O)Nc2ccc(O)cc2)cc1C 48.1%
Cc1cc(C)c(S(=O)(=O)Nc2ccc(O)cc2)c(C)c1 29.1%
Cc1cc(C)c(C)c(S(=O)(=O)Nc2ccc(O)cc2)c1C 30.2%
COCCOc1cc(N(CC(=O)N(C)C)S(=O)(=O)c2ccccc2)c(Cl)cc1Cl -5.2%
Cc1cc(C)c2c(=O)[nH]n(C3CCOC(C)(C)C3)c2n1 (stereo unspecified) 13.4%
O=C(Nc1ccccc1C(=O)Nc1nnc(C(F)(F)F)s1)c1ccccc1Cl 10.1%
CNC(=O)c1cc(S(=O)(=O)NCc2ccncc2)ccc1OC 11.8%
COc1ccccc1S(=O)(=O)CC(O)COc1ccc(F)cc1Cl (stereo unspecified) 4.29%
COc1ccc(/C=C/C(=O)C2CC2)cc1COc1c(C)cccc1C 7.52%
COC(=O)CC1SC(=O)NC1=Nc1ccc(OC)cc1 (stereo unspecified) 3.46%
COC(=O)CC1SC(=O)NC1=Nc1ccc(C)cc1 (stereo unspecified) 0.63%
Cc1cc(S(=O)(=O)NCc2ccccc2)ccc1OCC(=O)NCc1cccnc1 8.52%
O=C(COc1ccccc1Br)Nc1ccc2c(c1)OCCCO2 8.78%
CCOc1ccc(N2C(=O)CC(Sc3n[nH]c(-c4ccccc4)n3)C2=O)cc1 (stereo unspecified) 33.8%
COc1ccc(N2C(=O)CC(Sc3n[nH]c(-c4ccc(C)cc4)n3)C2=O)cc1 (stereo unspecified) 28.9%
Cc1nc2ccccc2n1CC(=O)NCCN1CCOCC1 21.1%
CCCCn1c(N)c(N(CCOC)C(=O)COC(=O)CSc2cc(C)c3ccccc3n2)c(=O)[nH]c1=O 11.3%
OCCNc1nc(Nc2ccc(Br)cc2)nc2ccccc12 2.29%
c1ccc(Nc2nc(NCC3CCCO3)c3ccccc3n2)cc1 (stereo unspecified) 5.53%
Oc1ccccc1Nc1nc(NCC2CCCO2)c2ccccc2n1 (stereo unspecified) 31.9%
OCCNc1nc(Nc2ccccc2)nc2ccccc12 1.4%
CC(C)CSc1nc2ccccc2[nH]1 4.9%
CC(NC(=O)c1cccnc1)C(=O)N1CCCCC1 (stereo unspecified) 11.9%
CC1CC1c1ccc(/C=C(\C#N)C(=O)Nc2ccccc2Cl)o1 (stereo unspecified) 19.3%
O=C(Cn1c(O)c(/C=C2\C=Nc3ccc(Br)cc32)sc1=O)N1CCCC1 2.37%
O=C(Nc1ccccc1F)c1ccc(CN2CCc3ccccc3C2)cc1 -1.04%
CC(C)c1cccc(C(C)C)c1NC(=O)CN1C(=O)NC2(CCCC2)C1=O 1.52%
CCC(C)(C)n1nnnc1C(c1ccc2ncccc2c1)N1CCCCCC1 (stereo unspecified) 3.78%
c1ccc(C(c2nnnn2C2CCCC2)N2CCCCCC2)nc1 (stereo unspecified) 4.88%
CCC(C)(C)n1nnnc1C(c1ccc2ncccc2c1)N1CCN(c2nc3ccccc3s2)CC1 (stereo unspecified) 9.88%
c1cc(C(c2nnnn2C2CCCC2)N2CCOCC2)ccn1 (stereo unspecified) 4.22%
c1ccc(C(c2nnnn2C2CCCC2)N2CCN(c3ccccc3)CC2)cc1 (stereo unspecified) 11.2%
c1ccc(C(c2ccccc2)N2CCN(C(c3ccccn3)c3nnnn3C3CCCC3)CC2)cc1 (stereo unspecified) -0.29%
CC(C)(C)n1nnnc1C(c1ccncc1)N1CCCCCC1 (stereo unspecified) 17.8%
CC(C)(C)n1nnnc1C(c1cccnc1)N1CCN(c2ccccc2)CC1 (stereo unspecified) 3.3%
Cc1nn(CC(=O)N/N=C/c2cccs2)c(C)c1[N+](=O)[O-] 11.7%
O=C(Nc1ccc(N2CCN(C(=O)c3ccccc3F)CC2)cc1)c1ncn[nH]1 8.25%
Cc1ccc2nc(Cl)c(/C=N/NC(=O)CN3CCOCC3)cc2c1 11.5%
COc1ccc(C(Nc2ccccn2)c2c(NC(=O)c3ccco3)sc(C)c2C)cc1 (stereo unspecified) 14.4%
Cc1cc(C)n(CC(=O)NC2CCCc3c2cnn3-c2ccc(C)c(C)c2)n1 (stereo unspecified) 2.04%
CC(C)C(CCN1C(=O)c2ccccc2C1=O)c1ccco1 (stereo unspecified) 16.2%
CCCN(C(=O)CCSc1ccc(F)cc1)c1c(N)n(Cc2ccccc2)c(=O)[nH]c1=O 5.85%
CCCCCCC(=O)Nc1nnc(CC)s1 4.74%
COc1ccc(CC(=O)N/N=C/c2sccc2C)cc1 4.71%
O=C(Nc1cccc2ccccc12)N1CC=CCC1 5.64%
CCOc1ccc(C(=O)NC(=S)Nc2ncccc2C)cc1[N+](=O)[O-] 5.78%
COc1ccc(-c2noc(N3CCCC(C(=O)Nc4ccc(F)cc4F)C3)n2)cc1 (stereo unspecified) 5.72%
O=C1N/C(=C/c2ccc(Br)s2)C(=O)N1c1ccccc1 8.81%
CC1=NN(c2ccc(C)cc2)C(=O)/C1=C\c1ccc(Br)s1 -1.11%
Cc1ccc(S(=O)(=O)N2CCCCC2)cc1C(=O)NC1CC(C)(C)NC(C)(C)C1 13.5%
COC(=O)C1=C(O)/C(=C\c2ccc(OCC(=O)Nc3ccc(OC)cc3)cc2)N=C1C 7.17%
COC(=O)C1=C(O)/C(=C\c2sccc2C)N=C1C 10.2%
COC(=O)C1=C(O)/C(=C\c2ccc(OCC(=O)Nc3ccccc3)cc2)N=C1C 4.47%
CCOC(=O)C1=C(O)/C(=C\c2ccc(OC)c(OC)c2)N=C1C 4.98%
COC(=O)C1=C(O)/C(=C\c2ccc(OCC(=O)Nc3ccccc3OC)cc2)N=C1C -3.54%
CCOC(=O)C1=C(O)/C(=C/c2cc(OC)c(OC)c(OC)c2)N=C1C 3.44%
C=CCc1cccc(CNc2nc3ccccc3n2CCN2CCOCC2)c1O -5.32%
O=C(/C=C/c1cccc(Br)c1)NC1CCN(Cc2ccccc2)CC1 7.35%
Oc1ccccc1N=Cc1sc2ccccc2c1Cl 19.7%
CSc1ccccc1NC(=O)CSc1nncs1 14.5%
CN(C(=O)C1CCCO1)c1nnc(-c2ccccn2)s1 (stereo unspecified) 8.98%
O=C(CN1CCCC1)Nc1ccc(F)cc1 -4.88%
CN(C)c1ccc(NC(=O)CN2C(=O)CC(c3ccccc3)=Nc3ccccc32)cc1 47%
Cc1nn(CC(=O)Nc2ccc(S(=O)(=O)N(C)C)cc2)c(C)c1[N+](=O)[O-] 10.9%
CC(=O)c1ccc(NC(=O)Cn2nc(C)c([N+](=O)[O-])c2C)cc1 4.55%
CCN(CC)c1ccc(NC(=O)CN2CCN(CC(=O)Nc3ccc(F)cc3)CC2)cc1 26.9%
Cc1ccc(NC(=O)CC2NCCNC2=O)cc1 (stereo unspecified) 5.94%
CN1CC(=O)N(CC(=O)Nc2ccc(N(C)C)cc2)c2ccccc2C1=O 37.1%
CCc1ccc(NC(=O)CC2NCCNC2=O)cc1 (stereo unspecified) 8.15%
CC12CCC(c3n[nH]c(=S)nc31)C2(C)C (stereo unspecified) 24.4%
Cc1ccc(SCC(=O)OCC(=O)NC2CCCCCC2)cc1 12.4%
O=C(CNC(=O)C12CC3CC(CC(C3)C1)C2)NC1=NCCS1 14.4%
Cn1ccc(C(=O)Oc2ccc(C(=O)Nc3ccc(F)cc3F)cc2)n1 1.18%
O=C(COC(=O)c1ccc(Cl)nc1)NCCNC(=O)COC(=O)c1ccc(Cl)nc1 14.5%
CC(=O)C1=C(O)C(=O)N(c2ccc(O)cc2)C1c1ccc(C)cc1 (stereo unspecified) 23.3%
Cn1cc(C(=O)Nc2ccc(F)c(Cl)c2)cn1 8.31%
COc1cccc(S(=O)(=O)Nc2ccc(C(=O)N3CCCCCC3)cc2)c1 -1.76%
COc1ccc(CN2CCN(C(=O)CC(C)C)CC2)c2ccccc12 0.53%
C/C(=C\C(=O)c1ncc(C(F)(F)F)cc1Cl)N(C)C 9.23%
Cn1cc(CN2CCC(n3nccc3NC(=O)Cc3ccccc3)CC2)cn1 2.67%
O=C(NC(NCC1CCCO1)C(Cl)(Cl)Cl)c1cccc2ccccc12 (stereo unspecified) 2.66%
NC(=O)c1cc(-c2ccccc2)sc1NC(=O)CN1CCCCC1 25.6%
CCc1cccc(N(C(=O)c2csnn2)C(C(=O)NC(C)(C)C)c2ccncc2)c1 (stereo unspecified) 14.2%
